The text below walks through data of PubChem BioAssay (NCI).

Structures are written as SMILES. This is part of a sample that, as a whole, favours compounds with a hit. Of some 83,000 tested, about 20% had one in any assay.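 Values shown are percent growth following 48 h exposure of cells in 96-well plates to a single concentration of compound; below 10 was considered active.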 Values without a mark were called inactive. Calls of active or inactive are those of the source.

Among the test systems are NCI-H23 lung; NCI-H226 lung; NCI-H322M lung; HOP-62 NSCLC; NCI-H460 lung; HOP-92 NSCLC; NCI-H522 lung; A549/ATCC NSCLC; 786-0 renal; COLO 205 colon.
Holding throughout (experiment): NCI-60 one-dose screen, 48 h (100 = growth as untreated, 0 = no growth, -100 = all killed)
Common to all, as to settings: 10 µM unless noted

With `COc1cc(/C=C/[N+](=O)[O-])c([N+](=O)[O-])cc1OC`, the growth in the experiment with NCI-H23 lung is 79.6%; in the experiment on NCI-H226 lung it was 16.1%; in the experiment on NCI-H322M lung, 110%; with HOP-62 NSCLC, 81.1%; in the experiment with NCI-H460 lung, 76.1%; with HOP-92 NSCLC, 94.2%. The growth in the experiment on NCI-H522 lung was -89.9% (active); in the experiment on A549/ATCC NSCLC, 78%; with 786-0 renal, -30.7% (active); with COLO 205 colon it was -52.7% (active).

With `COP(=O)(OC)C(O)c1ccc(Cl)cc1` (stereo not given), the growth with NCI-H23 lung is 98.8%; with NCI-H226 lung it was 102%; in the experiment on NCI-H322M lung, 84.2%; in the experiment on HOP-62 NSCLC, 104%; with NCI-H460 lung, 103%; in the experiment with HOP-92 NSCLC, 98.1%. For the same molecule, the growth in the experiment with NCI-H522 lung was 89.1%; with A549/ATCC NSCLC it was 98.3%; with 786-0 renal it was 101%; in the experiment with COLO 205 colon, 102%.

As for `CC(=O)OC1CCC2C3CCC4=C/C(=N/OC(=O)c5ccc(N(CCCl)CCCl)cc5)CCC4(C)C3CC(C)C12` (stereo not given), the growth in the experiment on NCI-H23 lung was 69.7%; in the experiment with NCI-H226 lung, 94%; in the experiment with NCI-H322M lung, 91.7%; with HOP-62 NSCLC, 78.6%; with NCI-H460 lung, -4.94% (active); in the experiment on HOP-92 NSCLC it was 92.5%. The growth was 79.2% with NCI-H522 lung, 56.6% in the experiment on A549/ATCC NSCLC, 87% in the experiment with 786-0 renal and 83.7% with COLO 205 colon.

As for `O=C1C(=Cc2cn(Cc3ccccc3)c3ccccc23)C(=O)N(Cc2ccccc2)C(=O)N1Cc1ccccc1`, the growth was 87.8% with NCI-H23 lung; -49.4% (active) in the experiment with NCI-H226 lung; 105% in the experiment on NCI-H322M lung; 85.5% in the experiment with HOP-62 NSCLC; 36% with NCI-H460 lung; 90.9% with HOP-92 NSCLC. Moreover, the growth in the experiment on NCI-H522 lung was 87.6%; in the experiment with A549/ATCC NSCLC, 80.1%; in the experiment with 786-0 renal, 93.3%; in the experiment with COLO 205 colon, 26.4%.

Turning to `Cn1cc(-c2csc(-c3cn(CCN4CCOCC4)c4ccccc34)n2)c2cccnc21`, the growth with NCI-H23 lung was 62.6%; in the experiment on NCI-H226 lung, 41.4%; with NCI-H322M lung, 84.8%; in the experiment with HOP-62 NSCLC it was 55.3%; with NCI-H460 lung it was 75.3%; with HOP-92 NSCLC it was 48.6%. Besides, the growth was 40.6% in the experiment with NCI-H522 lung, 63% in the experiment with A549/ATCC NSCLC, 75.5% with 786-0 renal and 51.2% in the experiment with COLO 205 colon.

Consider `COc1cc2c(cc1OCCCCCn1c(-c3ccco3)nc3ccccc31)N=C[C@@H]1CCCN1C2=O`, for which the growth with NCI-H23 lung was -50% (active); in the experiment on NCI-H226 lung, -14.9% (active); with NCI-H322M lung, -13% (active); in the experiment with HOP-62 NSCLC it was 6.15% (active); in the experiment on NCI-H460 lung, 4.72% (active); in the experiment with HOP-92 NSCLC, -5.94% (active). The growth in the experiment on NCI-H522 lung is -23.9% (active); in the experiment on A549/ATCC NSCLC it was 9.67% (active); with 786-0 renal, 11.5%; in the experiment with COLO 205 colon, 4.57% (active).

For `CCCCCSC1C2C(=O)C(Br)=CC13CCNc1c(O)c4c5c(c13)=[N+]2CCC=5C=N4` (stereo not given), the growth was -17.1% (active) with NCI-H23 lung; -5.15% (active) in the experiment on NCI-H226 lung; 2.94% (active) in the experiment with NCI-H322M lung; -73.2% (active) in the experiment on HOP-62 NSCLC; -33.7% (active) in the experiment on NCI-H460 lung; -56.1% (active) in the experiment with HOP-92 NSCLC. For the same molecule, the growth in the experiment with NCI-H522 lung was -64.4% (active); with A549/ATCC NSCLC, -52.1% (active); in the experiment on 786-0 renal it was -50.3% (active); with COLO 205 colon it was -76.5% (active).

Consider `CC(=O)OC1C(OC/C2=C/C3[C@@H](C(C)C)CC=C(C)[C@@H]3CC(OC(=O)/C=C/c3cn(C)cn3)[C@]3(C)C=C[C@@]2(O)O3)OCC(O)C1O` (stereo not given in full), for which the growth is 18.2% in the experiment on NCI-H23 lung; 63.5% in the experiment on NCI-H226 lung; 17.4% in the experiment on NCI-H322M lung; 8.78% (active) with HOP-62 NSCLC; 9.03% (active) in the experiment with NCI-H460 lung; 35.3% in the experiment on HOP-92 NSCLC. Besides, the growth with NCI-H522 lung is 0.4% (active); in the experiment with A549/ATCC NSCLC, 27.9%; in the experiment on 786-0 renal, 15.9%; with COLO 205 colon, -24.9% (active).

As to `c1cc2c(c3c1CCNC3)OCO2`, the growth in the experiment with NCI-H23 lung was 94.8%; in the experiment with NCI-H226 lung, 103%; with NCI-H322M lung it was 102%; in the experiment on HOP-62 NSCLC it was 96.6%; in the experiment on NCI-H460 lung, 114%; in the experiment with HOP-92 NSCLC it was 120%. Further, the growth in the experiment on NCI-H522 lung was 75.6%; in the experiment on A549/ATCC NSCLC it was 66%; in the experiment with 786-0 renal it was 96.2%; in the experiment with COLO 205 colon it was 112%.

In the case of `COC1=CC(=O)O[C@@H](/C=C/c2ccc3c(c2)OCO3)C1`, the growth in the experiment with NCI-H23 lung is 117%; with NCI-H226 lung, 92.8%; in the experiment on NCI-H322M lung, 97.5%; in the experiment with HOP-62 NSCLC, 112%; in the experiment with NCI-H460 lung, 118%; in the experiment on HOP-92 NSCLC it was 60.9%. Besides, the growth in the experiment on NCI-H522 lung was 98.3%; in the experiment on A549/ATCC NSCLC, 97%; in the experiment on 786-0 renal, 112%; with COLO 205 colon, 125%.

`N#CC1(C#N)C(c2ccc(N(CCCl)CCCl)cc2)OC23CCCCC2C1(C#N)C(=N)O3` (stereo not given): the growth is 61.5% in the experiment with NCI-H23 lung; 9.15% (active) in the experiment with NCI-H226 lung; 94.2% in the experiment with NCI-H322M lung; 89.2% in the experiment on HOP-62 NSCLC; 30.1% with NCI-H460 lung; 88.5% in the experiment with HOP-92 NSCLC. Besides, the growth is 80.2% with NCI-H522 lung, 97.3% in the experiment on A549/ATCC NSCLC, 88.6% in the experiment on 786-0 renal and 104% in the experiment on COLO 205 colon.

For `COC(=O)[C@@H](C)C[C@H](Cc1ccccc1)NC(=O)c1csc([C@@H](C[C@H](C(C)C)N(C)C(=O)[C@H](C)NC(=O)[C@H]2CCCN2C)OC(C)=O)n1`, the growth in the experiment on NCI-H23 lung is 60.8%; in the experiment on NCI-H226 lung it was 68.2%; in the experiment with NCI-H322M lung it was 63.7%; with HOP-62 NSCLC, 63.6%; with NCI-H460 lung, 30.9%; with HOP-92 NSCLC, 37.6%. For the same molecule, the growth with NCI-H522 lung was -10.7% (active); in the experiment on A549/ATCC NSCLC, 83%; with 786-0 renal, 45%; with COLO 205 colon, 22.8%.

`O=C1C=C2C(=CCOC2O)O1` (stereo not given): the growth was 60.4% in the experiment on NCI-H23 lung; 34.4% in the experiment on NCI-H226 lung; 101% in the experiment on NCI-H322M lung; 59.6% with HOP-62 NSCLC; 71.1% in the experiment with NCI-H460 lung; -22.2% (active) in the experiment with HOP-92 NSCLC. Further, the growth in the experiment with NCI-H522 lung was -79.9% (active); with A549/ATCC NSCLC, 71.6%; in the experiment on 786-0 renal, 47.1%; in the experiment on COLO 205 colon, -87.3% (active).
